Screens as filed in PubChem.
D2 ag-1: agonists of human D2 dopamine receptor; activation, % at 2 µM; P14416; 340,000 tested, 0.53% active; HEK293 T-REx D2 cells, calcium flux agonist mode; AID 485358;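 active = activation over 3 SD above normal in the single-dose calcium agonist read, cut at about 30% in these data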; note: 0% is about no effect
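HEK293 Trex D2 cells, tetracycline-induced, o/n 30 C 5% CO2; no-wash Ca dye, RT 30–90 min; 10-cycle baseline, 23 nl cpd added, kinetic Ca read 180 s; agonist hits = positive Ca response.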
D2 PAM-1: D2 dopamine receptor (human) potentiation | P14416 | HEK293 T-REx D2, calcium flux, EC20 dopamine potentiation | potentiation, % at 10 µM | 340,000 tested, 0.34% active | AID 485347;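 active = potentiation over 3 SD above the plate norm, cut at about 30% in these data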; note: 0% is about no effect
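Calcium flux readout, no-wash dye, 1 read/s. Inducible HEK293 Trex D2 line, overnight 30 C. Compound alone 180 s (agonist flags), then EC20 dopamine, another 180 s to score potentiation.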
Anesthetic bind: binds horse apoferritin like a general anesthetic | 350,000 tested, 0.074% active | Potency, µM (highest dose often 77.5 µM), for the others: at the top dose activity change, negative = displacement, hits mostly inhibitors | apoferritin/1-aminoanthracene competitive binding, fluorescence; active = well fitted inhibition curve with a large enough effect; note: potency is the fitted concentration of half-maximal effect; % is set by controls: 0 for no effect and ±100 for the full control effect; nearly all actives have a fitted effect of over 20% in size
Target sequence (P02791 2-175 limits assumed): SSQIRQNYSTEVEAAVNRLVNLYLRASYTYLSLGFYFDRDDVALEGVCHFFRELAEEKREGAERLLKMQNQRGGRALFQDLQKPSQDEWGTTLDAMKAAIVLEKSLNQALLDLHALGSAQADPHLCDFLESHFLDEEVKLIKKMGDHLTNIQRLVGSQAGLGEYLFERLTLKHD
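Horse-spleen apoferritin (10 uM) in 50% saturated 1-aminoanthracene in PBS was incubated 10 min at room temperature with compound. Fluorescence (ex 380, em 535 nm) was normalized to free and bound 1-AMA, with concentration-response fitted by a four-parameter Hill equation.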
D2 ag-2: agonists of human D2 dopamine receptor (beta-arrestin) | P14416 | DiscoveRx PathHunter D2 beta-arrestin, luminescence, 90 min; 100% = 57 uM dopamine signal | activation, % (no concentration beside the values) | 360,000 tested, 0.084% active | AID 624465; in the data active = activation above about 40%
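Agonist mode: compounds alone added to overnight-plated D2 PathHunter cells for 90 min at 37 C, with 57 uM final dopamine (EC100) defining full response. Beta-arrestin recruitment detected by chemiluminescent reagent, read after 1 h at ambient temperature.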
D2 antagonist: antagonizes the human D2 dopamine receptor; AID 485344; inhibition, % at 10 µM; P14416; HEK293 TREx D2 cells, calcium flux, dopamine EC80; 340,000 tested, 2% active; in the data active = inhibition above about 30%; inactive = below that, where a call was filed; note: 0% is about no effect
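Calcium mobilization kinetics were recorded at 1 s intervals in tetracycline-induced HEK293 T-REx D2 cells, first for 180 s after compound addition and then 180 s after EC80 dopamine.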
D2 PAM-2: human D2 receptor positive allosteric modulation; potentiation, % (concentration not given with the values); 360,000 tested, 0.23% active; P14416; DiscoveRx D2 beta-arrestin cells, luminescence, 90 min; 100% = 57 uM dopamine signal; AID 624464; in the data active = potentiation above about 50%
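PathHunter beta-arrestin assay in DiscoveRx D2 cells. Compounds were added with an EC20 of dopamine (50 nM final) for 90 min at 37 deg C. Luminescence was read 1 h after detection reagent, with 57 uM dopamine as the EC100 control.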
Starred values were filed as active, the others as inactive. Sampled rows, rich in hits. Any-hit rate of the full collection: about 2.5%.

How did O=C(COC(=O)c1ccc(Cl)nc1)Nc1ncc(Cl)cc1Cl do in these assays?
D2 ag-1: 1.3; D2 PAM-1: -4.8; Anesthetic bind: -10.9%; D2 ag-2: 0.9; D2 antagonist: 12.6; D2 PAM-2: 5.6

Results for Cc1ccccc1NC(=O)c1sc(Cl)nc1-c1ccccc1 ?
D2 ag-1: -0.1; D2 PAM-1: -0.8; Anesthetic bind: inconclusive; D2 ag-2: -2.1; D2 antagonist: 30.7*; D2 PAM-2: 7.7

Results for CCCN1CCN(c2nc(-c3cccs3)nc3ccccc23)CC1 ?
D2 ag-1: -0.7; D2 PAM-1: -15.0; Anesthetic bind: inconclusive; D2 ag-2: -2.2; D2 antagonist: 36.6*; D2 PAM-2: -42.5

Results for COc1ccc(-c2cc(C(=O)Nc3c(C)nn(Cc4ccccc4)c3C)no2)cc1 ?
D2 ag-1: -0.4; D2 PAM-1: -10.1; Anesthetic bind: -15.9%; D2 ag-2: -0.7; D2 antagonist: 8.8; D2 PAM-2: -5.4

Results for COc1ccccc1Oc1ccccc1[N+](=O)[O-] ?
D2 ag-1: -0.8; D2 PAM-1: 7.9; Anesthetic bind: -7.4%; D2 ag-2: -1.5; D2 antagonist: 6.1; D2 PAM-2: -6.9

Results for COc1ccc(Cc2nnc(NC(=O)c3ccc(OC)c(OC)c3)s2)cc1OC ?
D2 ag-1: -0.4; D2 PAM-1: 24.9; Anesthetic bind: inconclusive; D2 ag-2: -3.9; D2 antagonist: -3.3; D2 PAM-2: -5.5

What do the screens show for `O=C(Nc1cc(Cl)cc(Cl)c1)c1ccc(F)c(S(=O)(=O)NC2CCCC2)c1`?
D2 PAM-1: -12.7; Anesthetic bind: -5.5%

Results for Nc1ccccc1C#CC(=O)c1ccccc1 ?
D2 ag-1: 0.9; D2 PAM-1: -1.3; Anesthetic bind: -11.8%; D2 ag-2: 0.2; D2 antagonist: 9.6; D2 PAM-2: -63.1

How did COc1ccccc1C(=O)N1CCN(Cc2nc3cc([N+](=O)[O-])ccc3n2C)CC1 do in these assays?
D2 ag-1: -0.3; D2 PAM-1: -4.2; Anesthetic bind: -13.4%; D2 ag-2: -4.4; D2 antagonist: 35.7*; D2 PAM-2: -9.9

What do the screens show for `O=C(COC(=O)CCNS(=O)(=O)c1ccc(Cl)cc1)NCc1ccccc1`?
D2 ag-2: -1.9; D2 PAM-2: -10.1

How did O=C(O)c1cccc(NS(=O)(=O)c2ccc(NC(=O)c3ccco3)cc2)c1 do in these assays?
D2 ag-1: 0.0; D2 PAM-1: -3.2; Anesthetic bind: -2.2%; D2 ag-2: -6.2; D2 antagonist: -27.4; D2 PAM-2: 1.2

What do the screens show for `N/C(COc1ccc(Cl)cc1Cl)=N\O`?
D2 ag-1: 1.1; D2 PAM-1: 32.3*; Anesthetic bind: -4.6%; D2 ag-2: -4.3; D2 antagonist: -7.1; D2 PAM-2: -17.5

How did Cc1cccc(N=c2c([N+](=O)[O-])nn(-c3ccc(Cl)cc3)n2O)c1 do in these assays?
D2 ag-1: 0.6; D2 PAM-1: 2.0; Anesthetic bind: inconclusive; D2 ag-2: 10.6; D2 antagonist: 9.9; D2 PAM-2: inconclusive

What do the screens show for `O=S(=O)(Nc1ccc(NS(=O)(=O)c2ccccc2)c(Cl)c1)c1ccccc1`?
D2 ag-2: 1.5; D2 PAM-2: -3.5

What do the screens show for `COc1ccc(C(=O)NCC(=O)N2CCC3(CC2)NCCc2[nH]cnc23)cc1`?
D2 ag-1: 0.5; D2 PAM-1: -2.4; Anesthetic bind: 7.2%; D2 ag-2: 2.2; D2 antagonist: -9.7; D2 PAM-2: -11.5

How did O=C(O)CCC(=O)Nc1ccc(C(=O)N2CCCCC2)cc1 do in these assays?
D2 ag-1: -0.9; D2 PAM-1: 32.6*; Anesthetic bind: -5.9%; D2 ag-2: -2.9; D2 antagonist: 6.4; D2 PAM-2: -10.2

How did CCOc1ccccc1N1CCN(Cc2cnc(-c3ccccc3)[nH]2)CC1 do in these assays?
D2 ag-1: 0.3; D2 PAM-1: -24.4; Anesthetic bind: 6.4%; D2 ag-2: 2.1; D2 antagonist: 77.8*; D2 PAM-2: -6.3
